According to PubChem BioAssay:
Several values for one entry are separate records, joined by “and”; a condition that tells them apart may be missing. Equal values may be shown once. Results filed as inconclusive are left out. For some assays here: Results with a measured potency or affinity are listed apart. The source holds several records for some structures; these can differ, active in one and inactive in another. Activity calls are given as the source filed them.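 The calls were made as follows, unless noted: active = at least 20% inhibition of 6-phosphogluconate dehydrogenase activity; inactive = the rest.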 Peptide text beside a SMILES is read from it.

What was measured:
[1] = molecular target: 6-phosphogluconate dehydrogenase, decarboxylating (Homo sapiens) (UniProt P52209); assay: inhibition of human phosphogluconate dehydrogenase – biochemical, recombinant enzyme, NADPH absorbance, primary screen (AID 1159550); conditions: recombinant 6PGD, NADPH absorbance 341 nm; at 10 µM; stronger effect = higher value
Sequence of 6-phosphogluconate dehydrogenase, decarboxylating (Homo sapiens) (P52209 whole entry, looked up): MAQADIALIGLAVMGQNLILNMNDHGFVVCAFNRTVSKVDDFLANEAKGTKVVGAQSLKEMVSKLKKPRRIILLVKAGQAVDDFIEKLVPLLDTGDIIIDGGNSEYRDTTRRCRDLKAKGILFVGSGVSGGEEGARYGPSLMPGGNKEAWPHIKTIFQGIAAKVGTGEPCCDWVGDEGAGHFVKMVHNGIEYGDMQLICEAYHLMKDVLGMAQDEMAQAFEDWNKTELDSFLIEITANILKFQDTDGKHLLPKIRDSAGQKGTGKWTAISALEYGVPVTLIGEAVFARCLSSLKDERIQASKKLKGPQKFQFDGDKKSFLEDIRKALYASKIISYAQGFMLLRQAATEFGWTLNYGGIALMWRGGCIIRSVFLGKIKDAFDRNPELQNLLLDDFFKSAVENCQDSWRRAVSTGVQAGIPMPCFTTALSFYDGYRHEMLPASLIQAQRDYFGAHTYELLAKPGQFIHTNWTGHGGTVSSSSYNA

[2] = EMT-state selective cytotoxicity in co-culture – imaging, PC-3E GFP, TEM4-18 mCherry, primary screen (AID 1345086;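 active = compounds killing one labelled cell type while sparing the other, by normalised counts and ratio limits, not self-fluorescent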;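 as to all read-outs here: cells exposed to compound for 72 h before imaging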;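 as to red/green cell ratio (normalised): normalised mesenchymal count divided by normalised epithelial count so high means epithelial killing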); conditions: PC-3E GFP / TEM4-18 mCherry co-culture, imaging cell counts, at 1 µM; for red/green cell ratio (normalised): actives lie on both sides, counts scaled to control wells, 1 = unselective
[3] = molecular target: Mitogen-activated protein kinase 7 (Homo sapiens) (UniProt Q13164); assay: Gal4-ERK5 driven luciferase induction – cell-based, HTS, primary screen (AID 1508626;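 active = luciferase signal above three times the same-plate solvent-only control wells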;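 also: luciferase driven by Gal4-ERK5 fusion binding five Gal4 sites before minimal TATA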); conditions: HeLa Gal4-ERK5 transactivation, 18 h, at 5 µM, stronger effect = higher value
Sequence of Mitogen-activated protein kinase 7 (Homo sapiens) (Q13164 whole entry, looked up, the tested form may be a part): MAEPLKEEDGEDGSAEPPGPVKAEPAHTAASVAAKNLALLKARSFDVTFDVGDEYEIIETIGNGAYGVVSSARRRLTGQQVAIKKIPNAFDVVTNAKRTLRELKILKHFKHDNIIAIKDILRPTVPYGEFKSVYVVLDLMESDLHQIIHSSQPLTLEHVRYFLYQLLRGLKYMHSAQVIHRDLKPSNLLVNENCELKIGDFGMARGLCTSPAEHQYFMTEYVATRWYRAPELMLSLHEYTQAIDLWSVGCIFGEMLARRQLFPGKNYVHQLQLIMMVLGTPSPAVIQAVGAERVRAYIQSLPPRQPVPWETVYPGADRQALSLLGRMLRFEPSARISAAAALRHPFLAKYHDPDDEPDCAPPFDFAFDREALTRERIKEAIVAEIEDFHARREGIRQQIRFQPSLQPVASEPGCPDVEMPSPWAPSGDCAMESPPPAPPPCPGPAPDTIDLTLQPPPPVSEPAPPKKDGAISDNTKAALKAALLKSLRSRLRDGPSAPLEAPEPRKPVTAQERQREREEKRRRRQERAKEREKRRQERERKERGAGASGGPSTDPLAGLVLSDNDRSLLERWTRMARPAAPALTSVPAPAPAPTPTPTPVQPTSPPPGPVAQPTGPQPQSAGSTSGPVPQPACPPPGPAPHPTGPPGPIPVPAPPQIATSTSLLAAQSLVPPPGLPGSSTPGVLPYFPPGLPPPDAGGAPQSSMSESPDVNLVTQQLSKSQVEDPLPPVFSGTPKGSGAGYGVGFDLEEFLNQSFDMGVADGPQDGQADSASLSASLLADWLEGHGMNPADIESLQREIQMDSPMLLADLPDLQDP

[4] = blockers of polyQ-driven CASP3 activation – cell-based (AID 1583); conditions: polyglutamine-induced caspase-3 activation, cell assay; stronger effect = higher value;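 tested at 10 µM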
[5] = yeast 75Q aggregation reduction – 75Q-TubU reporter (AID 1593); conditions: Yeast 75Q polyglutamine aggregation reporter
[6] = restoration of touch response, mutant HTT neurons – whole organism, C. elegans mechanosensory neurons, N-terminal huntingtin (AID 1599); conditions: C. elegans polyQ-huntingtin mechanosensory neurons, stronger effect = higher value
[7] = blockers of cytochrome c efflux from mitochondria – biochemical, purified mitochondria (AID 1603); conditions: stronger effect = lower value;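 also: mouse liver mitochondria challenged with calcium chloride; signal normalized to the plate average as 100%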
[8] = polyglutamine aggregate formation blockers (AID 1604); conditions: polyglutamine-induced protein aggregation inhibition assay; stronger effect = higher value; tested at 2.5 µM
[9] = glutamate transport activators, MN-1 cells, MN-1 cell line (AID 1612); conditions: MN-1 motor neuron cells, stronger effect = higher value;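 also: tested at 1 µM final; 0% = mean of DMSO vehicle wells on each plate; positive means more glutamate uptake than control and negative means less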
[10] = GFP-Q80 aggregate reduction, neuronal-like cells, cell-based, NGF-treated PC12, GFPQ80 (AID 1614); conditions: PC12 NGF-treated GFP-polyQ80 inclusion reduction;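 also: lower means fewer inclusions and 0 means no inclusions at all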
[11] = 75Q-TubH aggregate inhibition, S. cerevisiae, yeast (AID 1616); conditions: S. cerevisiae 75Q-TubH polyglutamine aggregation suppression; stronger effect = higher value
[12] = compounds altering viability of human ES cells (AID 493140; call rule not given here;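 also: cells exposed to compounds for four days before counting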); conditions: human embryonic stem cell survival screen; stronger effect = higher value
[13] = P. berghei load reduction in hepatocytes – cell-based, HepG2, luciferase luminescence, HepG2 viability, primary screen (AID 624349; in the data active = parasite load remaining mostly below about 12%, no sharp cut-off; inactive = mostly above about 10%;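 also: 100% = mean of DMSO negative control wells on the same plate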); conditions: P. berghei liver stage in HepG2, luciferase luminescence, concentration not given here; parasite load remaining: stronger effect = lower value; viability: measured here: HepG2 viability without parasites
[14] = test system: Aerobactin synthetase IucA (Klebsiella pneumoniae); assay: inhibition of K. pneumoniae IucA enzyme – biochemical, Tocris library, absorbance (AID 1345561; call rule not given here;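 also: 100% = enzyme without compound and 0% = no enzyme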); conditions: purified IucA enzyme assay, absorbance (OD) read-out; stronger effect = lower value;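 tested at 8 µM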
[15] = viability loss in pontine glioma line – cell-based, SU-DIPG-XVII, MIPE5.0, CellTiter-Glo, qHTS, dose response (AID 1347060; cut-off not given, nearly all actives have AC50 up to about 26 µM;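 also: cells exposed to compound for 48 hours before viability readout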); conditions: CellTiter-Glo ATP luminescence
[16] = viability loss in pontine glioma line – cell-based, SU-DIPG-XIII, MIPE5.0, CellTiter-Glo, qHTS, dose response (AID 1347064; cut-off not given, nearly all actives have AC50 up to about 23 µM;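 also: cells exposed to compound for 48 hours before the viability read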); conditions: CellTiter-Glo ATP luminescence
[17] = viability loss in pontine glioma line – cell-based, SU-DIPG-XXV, MIPE5.0, CellTiter-Glo, qHTS, dose response (AID 1347065; cut-off not given, nearly all actives have AC50 up to about 26 µM;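 also: cells exposed to compound for 48 hours before ATP readout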); conditions: CellTiter-Glo ATP luminescence
[18] = JHH-DIPG-1 glioma cell viability, MIPE5.0 library, CellTiter-Glo luminescence, qHTS (AID 1347067; cut-off not given, nearly all actives have AC50 up to about 26 µM;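 also: cells exposed to compound for 48 hours before readout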); conditions: JHH-DIPG-1 glioma viability, CellTiter-Glo ATP luminescence
[19] = growth inhibition of DIPG cells – cell-based, MIPE5.0 library, qHTS (AID 1347068; cut-off not given, nearly all actives have IC50 up to about 30 µM;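 also: cells exposed to compound for 48 hours before viability readout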); conditions: SU-DIPG-XXV viability
[20] = viability loss with induced miR-34 in A549 – imaging, A549 dox-inducible miR-34, nuclei and caspase counts, primary screen (AID 1347080;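 active = compounds whose cell count with miR-34 switched on is under 0.7 times the count with it off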); conditions: A549 miR-34 inducible, Hoechst nuclei count, 48 h
[21] = galactose survival enhancers in mitochondrial complex I cybrids – cell-based, galactose medium, ATP luminescence, primary screen (AID 1645843;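 active = z-score of at least 1.8 in each of two replicates, scored against plate mean and spread of sample wells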;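 also: positive z means more ATP and so rescue of galactose-driven cybrid death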); conditions: complex I mutant cybrid cells, 72 h, stronger effect = higher value
[22] = rescue of PC12 cells from polyQ htt toxicity – LDH release (AID 1610); conditions: PC12 mutant huntingtin toxicity, final LDH at 4 uM, stronger effect = lower value
[23] = measured here: epithelial PC-3E GFP cell survival
[24] = measured here: mesenchymal TEM4-18 mCherry cell survival

SMILES: CCOC(=O)c1c(C)cc(O)c(C=O)c1O
- inhibition [1]: -5.47% (inactive)
- red/green cell ratio (normalised) [2]: 0.95 (inactive)
- normalised cell number [2, 23]: 0.99
- normalised cell number [2, 24]: 0.94
- luciferase signal [3]: 56 AU (inactive)

SMILES: CCOc1cccc(C(=O)c2ccc(O)c(O)c2O)c1
- inhibition [1]: 11.3% (inactive)
- red/green cell ratio (normalised) [2]: 0.95 (inactive)
- normalised cell number [2, 23]: 1.01
- normalised cell number [2, 24]: 0.96
- luciferase signal [3]: 116 AU (inactive)

SMILES: CC12CCCC(O)(C1)C1CC(C)(C)C1CC2 (stereo not drawn)
- inhibition [1]: -1.62% (inactive)
- red/green cell ratio (normalised) [2]: 0.85 (inactive)
- normalised cell number [2, 23]: 1.27
- normalised cell number [2, 24]: 1.07
- luciferase signal [3]: 128 AU (inactive)

SMILES: O=C(O)c1cccc(O)c1O
- inhibition [1]: 4.23% (inactive)
- red/green cell ratio (normalised) [2]: 0.96 (inactive)
- normalised cell number [2, 23]: 1.23
- normalised cell number [2, 24]: 1.19
- luciferase signal [3]: 20 AU (inactive)

SMILES: O=C1C=CC2=C3c4cc(O)c(O)cc4CC3(O)COC2=C1O (stereo not drawn)
- inhibition [1]: 27.6% (active)
- red/green cell ratio (normalised) [2]: 0.83 (inactive)
- normalised cell number [2, 23]: 1.07
- normalised cell number [2, 24]: 0.89
- luciferase signal [3]: 32 AU (inactive)

SMILES: CCCCC[C@H](CC(=O)O)C(=O)O
- inhibition [1]: 0.671% (inactive)
- red/green cell ratio (normalised) [2]: 0.96 (inactive)
- normalised cell number [2, 23]: 0.99
- normalised cell number [2, 24]: 0.94
- luciferase signal [3]: 40 AU (inactive)

SMILES: C=CC(C1=CC(=O)C(OC)=CC1=O)c1ccc(O)cc1 (stereo not drawn)
- inhibition [1]: 1.39% (inactive)
- red/green cell ratio (normalised) [2]: 0.91 (inactive)
- normalised cell number [2, 23]: 1.05
- normalised cell number [2, 24]: 0.95
- luciferase signal [3]: 136 AU (inactive)

SMILES: CC(=O)Oc1cc(OC(C)=O)c2c(c1)O[C@H](c1ccc(OC(C)=O)c(OC(C)=O)c1)[C@H](OC(C)=O)C2
- inhibition [1]: 13.2% (inactive) and -3.23% (inactive)
- red/green cell ratio (normalised) [2]: 0.86 (inactive)
- normalised cell number [2, 23]: 1.41
- normalised cell number [2, 24]: 1.21
- luciferase signal [3]: 48 AU (inactive)

SMILES: CC(C)C[C@H](N)C(=O)N[C@@H](C)C(=O)O (H-Leu-Ala-OH)
- inhibition [1]: 3.68% (inactive)
- red/green cell ratio (normalised) [2]: 0.74 (inactive)
- normalised cell number [2, 23]: 1.26
- normalised cell number [2, 24]: 0.93
- luciferase signal [3]: 16 AU (inactive)

SMILES: COC(=O)c1c(C)cc(OC(=O)c2c(C)cc(O)c(C=O)c2O)c(C)c1O
- inhibition [1]: 1.13% (inactive)
- red/green cell ratio (normalised) [2]: 0.78 (inactive)
- normalised cell number [2, 23]: 1.24
- normalised cell number [2, 24]: 0.97
- luciferase signal [3]: 12 AU (inactive)

SMILES: COc1ccc(-c2coc3c(OC)c(OC)cc(O)c3c2=O)cc1
- inhibition [1]: -3.95% (inactive)
- red/green cell ratio (normalised) [2]: 1.01 (inactive)
- normalised cell number [2, 23]: 1.18
- normalised cell number [2, 24]: 1.19
- luciferase signal [3]: 56 AU (inactive)

SMILES: O=c1cc(-c2ccc(O)cc2)oc2cc(O[C@@H]3O[C@H](CO)[C@@H](O)[C@H](O)[C@H]3O[C@@H]3OC[C@](O)(CO)[C@H]3O)cc(O)c12
- inhibition [1]: -39.6% (inactive)
- red/green cell ratio (normalised) [2]: 0.8 (inactive)
- normalised cell number [2, 23]: 1.3
- normalised cell number [2, 24]: 1.03
- luciferase signal [3]: 196 AU (active)

SMILES: C=C1C(N)CC2CC1C2(C)C (stereo not drawn)
- inhibition [1]: 16.7% (inactive)
- red/green cell ratio (normalised) [2]: 1.05 (inactive)
- normalised cell number [2, 23]: 1.09
- normalised cell number [2, 24]: 1.15
- luciferase signal [3]: 60 AU (inactive)

SMILES: CC(=O)O[C@H]1C[C@@H](OC(C)=O)C(C)(C)C2CC(=O)[C@]3(C)C(CC[C@@]4(C)[C@H](C(=O)O)OC(=O)C5OC543)[C@]21C (stereo partly drawn)
- inhibition [1]: 1.04% (inactive)
- red/green cell ratio (normalised) [2]: 1 (inactive)
- normalised cell number [2, 23]: 0.99
- normalised cell number [2, 24]: 0.99
- luciferase signal [3]: 120 AU (inactive)

SMILES: Cc1cc(O)cc(=O)o1
- inhibition [1]: 18.1% (inactive)
- red/green cell ratio (normalised) [2]: 0.97 (inactive)
- normalised cell number [2, 23]: 1.03
- normalised cell number [2, 24]: 1.01
- luciferase signal [3]: 52 AU (inactive)

SMILES: COc1cc(O)c(C(=O)c2ccccc2)cc1O
- inhibition [1]: -3.44% (inactive)
- red/green cell ratio (normalised) [2]: 0.89 (inactive)
- normalised cell number [2, 23]: 1.31
- normalised cell number [2, 24]: 1.17
- luciferase signal [3]: 48 AU (inactive)

SMILES: O=C(CC(=O)c1ccccc1)c1ccccc1
- inhibition [1]: 21.3% (active)
- red/green cell ratio (normalised) [2]: 0.84 (inactive)
- normalised cell number [2, 23]: 1.16
- normalised cell number [2, 24]: 0.97
- luciferase signal [3]: 80 AU (inactive)

SMILES: NC(Cn1ccc(=O)c(O)c1)C(=O)O (stereo not drawn)
- inhibition [4]: -4.48%
- score [5]: 0.73
- rescue above control [6]: -6.31
- cytochrome c release ratio [7]: 0.84
- inhibition of aggregation [8]: 7.48%
- glutamate uptake change [9]: 15.6%
- inclusion score [10]: 2
- aggregation suppression score [11]: 0.845
- survival [12]: 11.3 (inactive)
- parasite load remaining [13]: 81.8% (inactive) and 76.8% (inactive)
- viability [13]: 72.6%
- inhibition [1]: 17.3% (inactive)
- red/green cell ratio (normalised) [2]: 1.1 (inactive)
- normalised cell number [2, 23]: 0.94
- normalised cell number [2, 24]: 1.04

SMILES: CC(=O)N[C@@H]1[C@@H](O)[C@H](O)[C@@H](CO)O[C@H]1O
- inhibition [4]: 0.38%
- score [5]: 1.2
- rescue above control [6]: 2.33
- cytochrome c release ratio [7]: 0.85
- inhibition of aggregation [8]: 91.6%
- glutamate uptake change [9]: -1.05%
- inclusion score [10]: 2
- aggregation suppression score [11]: 1.62
- parasite load remaining [13]: 72.2% (inactive)
- viability [13]: 78.3%
- inhibition [1]: -7.13% (inactive)
- red/green cell ratio (normalised) [2]: 0.98 (inactive)
- normalised cell number [2, 23]: 1
- normalised cell number [2, 24]: 0.98
- luciferase signal [3]: 64 AU (inactive)

SMILES: C[C@@]12C(=O)OC(=O)[C@]1(C)[C@H]1CC[C@@H]2O1
- parasite load remaining [13]: -0.2% (inactive)
- viability [13]: 9.1%
- inhibition [1]: -26.6% (inactive)
- remaining activity [14]: 119% (inactive)
- AC50 [15]: 2630 nM (active)
- AC50 [16]: 2950 nM (active)
- AC50 [17]: 1860 nM (active)
- AC50 [18]: 2350 nM (active)
- IC50 [19]: 2950 nM (active)
- fold change ([20]; stronger effect = lower value, cell number ratio, induced over uninduced): 0.592 (active) and 1.01 (inactive)
- fold change ([20]; measured here: relative caspase fold change +Dox/-Dox): 2.6 and 1.41
- cell count ([20]; measured here: total cells with miR-34 induction, stronger effect = lower value): 223 and 535
- cell count ([20]; measured here: total cells without miR-34 induction): 376 and 530
- luciferase signal [3]: 52 AU (inactive)
- z-score [21]: -0.755 (inactive)

SMILES: CC(=O)c1c(O)c(C)c(O)c2c1OC1=CC(=O)C(C(C)=O)C(=O)C12C (stereo not drawn)
- inhibition [4]: 59.1%
- score [5]: 0.79
- rescue above control [6]: 1.6
- cytochrome c release ratio [7]: 0.98
- inhibition of aggregation [8]: -17%
- normalised LDH release [22]: 1.02
- glutamate uptake change [9]: -5.26%
- aggregation suppression score [11]: 0.354
- inhibition [1]: -11.1% (inactive)
- red/green cell ratio (normalised) [2]: 0.89 (inactive)
- normalised cell number [2, 23]: 1.06
- normalised cell number [2, 24]: 0.94
- luciferase signal [3]: 80 AU (inactive)
